# Data as given in PubChem BioAssay (NCATS).
# Calls of active or inactive are those of the source. Calls follow the shape of the dose curve; as a rule, active = well fitted curve in the direction sought with a large enough effect; inconclusive = small, poorly fitted or top-dose-only effect, or another doubt; inactive = no such curve, though single readings can be large or run the other way.
# Target: Guanine nucleotide-binding protein G(i) subunit alpha-1 (Homo sapiens) (UniProt P63096)
# Assay: qHTS Assay for Inhibitors of RGS12 GoLoco Motif Activity (Green Fluorophore) (AID 879);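 also: 0% = labeled peptide with Gαi1 and full inhibition = labeled peptide alone without protein; negative values mean loss of peptide binding seen as reduced polarization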
# Details: Galphai1/FITC-RGS12 GoLoco peptide, fluorescence polarization; series mostly up to 57.1 µM; activity, negative = inhibition: at the top concentration
# Source text: Assay Overview: NIH Molecular Libraries Screening Centers Network [MLSCN] NIH Chemical Genomics Center [NCGC] MLSCN Grant: NS053754-01 Assay Provider: Siderovski, David P, University of North Carolina at Chapel Hill G-protein-coupled receptors (GPCRs) are major targets for drug discovery. The regulator of G-protein signaling (RGS)-protein family has important roles in GPCR signal transduction. RGS proteins contain a conserved RGS-box, which is often accompanied by other signaling regulatory elements. RGS proteins accelerate the deactivation of G proteins to reduce GPCR signaling; however, some also have an effector function and transmit signals. Combining GPCR agonists with RGS inhibitors should potentiate responses, and could markedly increase the agonist's regional specificity. The diversity of RGS proteins with highly localized and dynamically regulated distributions in brain makes them attractive targets for pharmacotherapy of central nervous system disorders. […] A complex of Gai1 and fluorescently labeled G-alpha-binding peptide (the "GoLoco motif") derived from RGS12 is incubated with library members. Inhibitors of the binding are detected by a decrease in the fluorescence polarization (FP) of the fluorophore. Protein was supplied by Prof. David Siderovski, University of North Carolina at Chapel Hill.
# Assay Protocol: Reagents/Controls: Assay Buffer: 10 mM Tris-HCl, 150 mM NaCl, 0.1 mM GDP (prepared fresh), and 0.05% NP40 at pH 7.5. […] 10 nM FITC labeled peptide/50 nM protein in columns 1, 2, 5 - 48. Titration of unlabeled peptide control ([H][…][NH2], custom synthesized and HPLC-purified by Tufts University Core Facility) from 10 mM, then 1:2 dilution, 16-point in duplicate, pin-transferred to column 2, rows 1 to 32. Column 1 is neutral. FITC-labeled RGS12-GoLoco peptide was custom-synthesized and HPLC-purified by Michael Berne of Tufts University Assay Steps. Four uL of reagents were dispensed to 1536-well Greiner black solid-bottom plates. Compounds and controls (23 nL) were transferred via Kalypsys PinTool. The plates were incubated for 10 min at room temperature, and then read on ViewLux (Perkin-Elmer) High-throughput CCD imager using FITC polarization filter sets for the fluorescein-labeled decapeptide probe.During dispense, reagent bottles were kept submerged into 4 deg C water bath and all liquid lines were covered with aluminum foil to minimize probe and protein degradation. All screening operations were performed on a Kalypsys robotic system (Kalypsys, Inc., San Diego, CA) containing one RX-130 and two RX-90 anthropomorphic robotic arms.
# Sequence of Guanine nucleotide-binding protein G(i) subunit alpha-1 (Homo sapiens) (P63096 whole entry, looked up): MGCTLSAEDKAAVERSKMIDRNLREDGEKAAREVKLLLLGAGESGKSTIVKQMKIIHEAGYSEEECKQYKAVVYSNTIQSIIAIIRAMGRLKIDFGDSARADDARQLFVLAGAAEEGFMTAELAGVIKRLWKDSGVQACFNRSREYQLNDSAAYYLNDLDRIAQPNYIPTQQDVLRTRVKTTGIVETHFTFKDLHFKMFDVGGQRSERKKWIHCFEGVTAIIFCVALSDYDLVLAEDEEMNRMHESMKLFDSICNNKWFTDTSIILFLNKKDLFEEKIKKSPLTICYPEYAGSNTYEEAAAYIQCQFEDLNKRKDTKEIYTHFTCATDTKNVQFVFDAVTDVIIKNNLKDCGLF
SMILES,outcome,"activity, negative = inhibition"
CCCN(CCC)[C@@H]1CCc2ccc(O)cc2C1,inactive,
CNCCc1ccc(O)c(O)c1,,-4.68% (inactive)
c1ccc(CCCN2CCN(CCOC(c3ccccc3)c3ccccc3)CC2)cc1,,-6.64% (inactive)
CC(C)Oc1cccnc1N(C)C1CCN(Cc2ccccc2)CC1,,-18.6% (inactive)
CNCCc1c[nH]c2ccc(O)cc12,,-9.42% (inactive)
CN[C@@H]1C[C@@H](c2ccc(Cl)c(Cl)c2)c2ccccc21,,-14.7% (inactive)
O=C1CCCN1CC#CCN1CCCC1,,-17.8% (inactive)
S=C(NC1CCCCC1)N1CCC(c2cnc[nH]2)CC1,,-13.9% (inactive)
NCCc1c[nH]c2ccc(O)cc12,,-15.9% (inactive)
Cn1cnc(CCN)c1,,-9.65% (inactive)
O=C(O)Cc1cnc[nH]1,,-6.92% (inactive)
C[C@]12N[C@H](Cc3ccccc31)c1ccccc12,inactive,
NCc1cc(=O)[nH]o1,,3.72% (inactive)
C#CCOC(=O)C1=CCCN(C)C1,,-19.8% (inactive)
Cc1nc(-c2ccc(-c3ccc(C(=O)N4CCc5cc6c(cc54)C4(CCN(C)CC4)CO6)cc3)c(C)c2)no1,,-5.74% (inactive)
CC1=NN=C(c2ccc(N)cc2)c2cc3c(cc2C1)OCO3,,6.46% (inactive)

SMILES,outcome,"activity, negative = inhibition"
Clc1cnc(Oc2ccc(Oc3ncc(Cl)cc3Cl)cc2)c(Cl)c1,,-16.8% (inactive)
NC(=NCCC[C@H](N)C(=O)O)N[N+](=O)[O-],,-13.5% (inactive)
Cc1c(C(=O)c2cccc3ccccc23)c2cccc3c2n1[C@H](CN1CCOCC1)CO3,,10% (inactive)
COc1ccc2c(c[n+](C)c3c4cc5c(cc4ccc23)OCO5)c1OC,,-14% (inactive)
O=C(O)CC[N+](=O)[O-],,-10.2% (inactive)
c1ccc2sc(C3(N4CCCCC4)CCCCC3)cc2c1,,-17.6% (inactive)
Cc1nccc2c1[nH]c1ccccc12,,-19.9% (inactive)
CCCCc1ccc(C(=O)O)nc1,,-19.4% (inactive)
CC(=O)NCCc1c[nH]c2ccccc12,,3.17% (inactive)
CCCN1CCC[C@H](c2cccc(O)c2)C1,inactive,
NC(N)=NOCCC(N)C(=O)O (stereo unspecified),,0.0375% (inactive)
CC[C@@]1(O)C(=O)OCc2c1cc1n(c2=O)Cc2cc3ccccc3nc2-1,,-1.77% (inactive)
NCCc1c[nH]c2ccccc12,,4.37% (inactive)
CCCN1CCO[C@@H]2c3cc(O)ccc3OC[C@H]21,inactive,
C[C@@H]1O[C@H](C[N+](C)(C)C)C[C@H]1O,,17.4% (inactive)
